Experimental data published in PubChem BioAssay AID620 (Sanford-Burnham Center for Chemical Genomics, 2007).
The campaign covered roughly 87,000 compounds. About 360 (0.41%) were called active. The full list was thinned out, with actives kept by preference. Unmarked numbers belong to inactive results. No stated cut-off is given here; in the data, active means cytotoxicity above about 50%; inactive means the rest.

Assay: cytotoxicity in HT1080 fibrosarcoma cells, cell-based, fluorescence readout (AID 620);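 further: cells exposed to compound overnight then 4 h with Alamar Blue; 0% = vehicle DMSO and 100% = killing control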
Settings: HT1080 viability, at 10 µM, active compounds read high
Work on `COc1ccc(OC)c(C2CC(=O)c3c([nH]c(C(=O)OCC4CCCO4)c3C)C2)c1` (stereo unspecified) yielded a cytotoxicity of -5.3%.
`CCOC(=O)c1[nH]c(C)c(C(=O)OCC)c1C` showed a cytotoxicity of 2.3%.
In the case of `COC(=O)c1ccc2c(c1)C(C)(C)C(/C=C/c1ccc(OC)c(OC)c1OC)=[N+]2C`, the cytotoxicity is reported as 64.8% (active).
With `O=C(c1ccc(F)cc1)N1CCN(c2ncccn2)CC1` the cytotoxicity was 2%.
For `CC(=O)NC1=NN(C(C)=O)C2(CCCCC2)S1`, the cytotoxicity was 0.7%.
Work on `COCCn1c(N)c(S(=O)(=O)c2cccs2)c2nc3ccccc3nc21` yielded a cytotoxicity of 11%.
In the case of `O=C(C1CC1)N1CCN=C1SCc1ccccc1Cl`, the cytotoxicity is reported as -3.4%.
For `Brc1ccc(C2=Nn3c(nnc3-c3n[nH]c4c3CCC4)SC2)cc1`, the cytotoxicity was 56.3% (active).
Molecule `O=C(Nc1ccc2c(c1)OCO2)OCc1ccccc1` has a cytotoxicity of 13.2%.
With `CCCCCn1c(=O)[nH]c2cc(C(=O)NCCCN3CCCCC3)ccc2c1=O` the cytotoxicity was -6%.
For `CCOC(=O)c1cnc(SCc2ccc(C)cc2)nc1N`, the cytotoxicity was 5.8%.
Molecule `Cc1ccc(NC(=O)c2nnn(CC(=O)Nc3ccccc3)c2N)cc1C` has a cytotoxicity of -2.3%.
With `CC[Si](CC)(CC)c1c2c(nc3ccc(OC)cc13)-c1cccc(=O)n1C2` the cytotoxicity was -6.3%.
In the case of `Cc1cc(C(=O)NCCN2CCN(c3cccc(Cl)c3)CC2)n(-c2ccccc2)n1`, the cytotoxicity is reported as 55.9% (active).
In the case of `Cn1c(SCC(=O)NC2CCCC2)nnc1-c1ccc(S(=O)(=O)N2CCOCC2)cc1`, the cytotoxicity is reported as 4.3%.
With `CCCCOc1ccc(Br)cc1/C(C)=N/NC1=NCCN1` the cytotoxicity was 65.1% (active).
`COC(=O)C(Cc1cnc(Cl)s1)(C(=O)OC)c1ccc([N+](=O)[O-])cc1[N+](=O)[O-]` gave a cytotoxicity of -2%.
In the case of `COc1ccc2cc3c(N)c(C(=O)N4CCCC4)sc3nc2c1`, the cytotoxicity is reported as 3.4%.
`CC1CCCCN1CCn1c(=S)[nH]c2ncccc2c1=O` (stereo unspecified) showed a cytotoxicity of 33.2%.
Work on `Nc1nonc1C(=O)NCCNCc1cc(Br)ccc1OCc1ccc(F)cc1` yielded a cytotoxicity of 21.8%.
For `Cc1ccc(NC(=O)CN(C)c2ccc(S(=O)(=O)N3CCN(C)CC3)cn2)cc1`, the cytotoxicity was -4.8%.
In the case of `O=C(CNS(=O)(=O)c1ccc(F)cc1)N1CCN(c2ccccc2)CC1`, the cytotoxicity is reported as 7%.
`Cn1c(=NC(=O)CN2C(=O)C3CC=CCC3C2=O)sc2ccccc21` (stereo unspecified) showed a cytotoxicity of -0.3%.
For `COc1ccccc1C(=O)N1CCN(c2cccc(Cl)c2)CC1`, the cytotoxicity was 53% (active).
For `O=C1C=C(N(CCO)CCO)C2(CCCCC2)O1`, the cytotoxicity was -7.3%.
`COc1cccc(CNC(=O)c2cc3ccccn3n2)c1` gave a cytotoxicity of 0%.
Molecule `COc1ccc2c(c1OC)C(=O)OC2Nc1ncc(Br)cc1Br` (stereo unspecified) has a cytotoxicity of 6.2%.
In the case of `CCNC(=O)c1ccccc1-c1nc(-c2ccccc2Cl)no1`, the cytotoxicity is reported as -5.2%.
`CCN(CC)C(=O)CSc1nc2sc(C)c(C)c2c(=O)[nH]1` gave a cytotoxicity of -6.3%.
With `COc1ccc(N2CCN(C(=O)CN(Cc3ccc(Cl)cc3)S(C)(=O)=O)CC2)cc1` the cytotoxicity was -6.4%.
In the case of `COC(=O)c1cc2ccsc2n1Cc1cc(=O)n2ccccc2n1`, the cytotoxicity is reported as 60.2% (active).
Work on `COc1cc(/C=N/Nc2nc3ccccc3o2)cc(OC)c1O` yielded a cytotoxicity of 17.8%.
`O=C(CSc1nc2ccccc2o1)c1ccccc1` showed a cytotoxicity of -3.2%.
Work on `COc1cc2[nH]cc(C(=O)NCCc3ccccc3)c(=O)c2cc1OC` yielded a cytotoxicity of 5.3%.
`CCOc1ccc2nc(SCC)[nH]c2c1` showed a cytotoxicity of 15.4%.
With `O=C(CCN1C(=O)C2C3C=CC(C3)C2C1=O)N1CCN(c2ccc(F)cc2)CC1` (stereo unspecified) the cytotoxicity was 0.6%.
`CCOCCCNC(=O)c1ccc(OC)cc1` gave a cytotoxicity of -2.5%.
In the case of `COc1ccccc1NC1=NC(c2ccc(Cl)cc2)N=C(N)N1` (stereo unspecified), the cytotoxicity is reported as 60.5% (active).
Work on `CSc1cc(-c2ccc(Cl)cc2)n(Cc2ccccc2)c(=O)c1C#N` yielded a cytotoxicity of -8.7%.
`CCN(CC)S(=O)(=O)c1cccc(C(=O)Nc2ccc(Cl)cn2)c1` showed a cytotoxicity of -7.6%.
`COc1ccc(OC)c(C2CC(=O)c3c([nH]c(C(=O)OC(C)C)c3C)C2)c1` (stereo unspecified) gave a cytotoxicity of 10.6%.
In the case of `CNC(=S)NN(c1ccccc1)c1ccccc1`, the cytotoxicity is reported as 30.1%.
For `CCOC(=O)CNc1c(-c2ccc(OC)cc2)nc2ccc(Cl)cn12`, the cytotoxicity was 73.3% (active).
In the case of `CO/N=C/C(=N\Nc1ccc(C)cc1)C(=O)c1ccc(OC)cc1`, the cytotoxicity is reported as 53.7% (active).
For `O=S(=O)(C/C(=C/CO)S(=O)(=O)c1ccccc1)c1ccccc1`, the cytotoxicity was 51.2% (active).
With `Cc1ccc2[nH]c(-c3ccccc3)cc(=O)c2c1` the cytotoxicity was 71.1% (active).
For `O=C(NCC(c1ccc(F)cc1)N1CCOCC1)c1ccc(Br)o1` (stereo unspecified), the cytotoxicity was -5.4%.
For `Cc1cnc(C(=O)OCC(=O)N2c3ccccc3NC(=O)C2(C)C)cn1`, the cytotoxicity was -0.5%.
`Cc1cc(=O)c2ccccc2[nH]1` showed a cytotoxicity of 26.5%.
In the case of `O=S(=O)(c1cccc(-c2csc(-c3ccccc3)n2)c1)N1CCOCC1`, the cytotoxicity is reported as 2%.
For `COC(=O)c1ccccc1NC(=O)CSc1nc(-c2ccco2)cc(C(F)(F)F)n1`, the cytotoxicity was 52.3% (active).
For `CCCC1=Nc2cc(C(=O)NCCCOC(C)C)ccc2Sc2ccccc21`, the cytotoxicity was 6.2%.
`O=C(NCc1ccc2c(c1)OCO2)c1nn(-c2ccccc2)c(=O)c2ccccc12` showed a cytotoxicity of -4.7%.
For `COCCNc1nnc(SCC(=O)c2ccc3c(c2)OCO3)s1`, the cytotoxicity was 1.3%.
In the case of `Cc1cc(C)c(C)c(S(=O)(=O)NCc2ccco2)c1C`, the cytotoxicity is reported as 24.4%.
`CC(=O)N1CCCc2cc(S(=O)(=O)N(CC(C)C)CC(C)C)ccc21` gave a cytotoxicity of -25.7%.
For `COC(=O)C1=C(C)NC2=C(C(=O)CC(c3cccs3)C2)C1c1ccsc1` (stereo unspecified), the cytotoxicity was 16.3%.
In the case of `Oc1ccc(-c2csc(-c3ccccc3)n2)cc1O`, the cytotoxicity is reported as 15.6%.
For `COc1ccc(N(CC(=O)Nc2cc(C)ccc2OC)S(=O)(=O)c2c(C)noc2C)cc1`, the cytotoxicity was -2.6%.
In the case of `CC(C)C1N(c2ccccc2)C(N)=C(C#N)C1(C#N)C#N` (stereo unspecified), the cytotoxicity is reported as -5.5%.
In the case of `CCOc1ccc(N(CC(=O)NC(C)(C)C)S(=O)(=O)c2c(C)noc2C)cc1`, the cytotoxicity is reported as -10.4%.
